According to PubChem BioAssay AID1159580 (chemical genetic matrix, 2015):
Values joined by “and” are separate entries in the source; they are usually repeats but may differ in a detail not shown here. Equal values may be shown once. In all, about 5,500 compounds went through this assay and about 2,000 (36%) were called active. Not shown: some 18% with an inconclusive outcome. Cut-off read from the data, not from the text of the source: active = normalized growth mostly below about 0.91 (no sharp cut-off); inconclusive = no clear call, values can overlap the other calls; inactive = mostly above about 0.92. Some of the results follow.

Assay: chemical genetic growth profiling, strain panel (AID 1159580);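 note: tested at 20 µM; growth read once vehicle control cultures reached saturation at 30 °C; 1 = growth at the plate median or of vehicle wells; lower values mean less growth of the strain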
Conditions: S. cerevisiae deletion strains, growth OD

Measured: normalized growth

COc1ccc2c(c1)OC[C@@H](Cc1ccc(OC)c(OC)c1)[C@@H]2O
active: locus YDR137W, strain rgp1, stronger effect = lower value 0.802
inactive: locus YAL013W, strain DEP1, stronger effect = lower value 1.01 | locus YAL021C, strain ccr4, stronger effect = lower value 0.999 | locus YAL026C, strain drs2, stronger effect = lower value 1 | locus YAL030W, strain snc1, stronger effect = lower value 0.994 | locus YBL061C, strain skt5, stronger effect = lower value 0.99 | locus YBR009C, strain hhf1, stronger effect = lower value 0.98 | locus YBR021W, strain FUR4, stronger effect = lower value 0.984 | locus YBR023C, strain chs3, stronger effect = lower value 0.998 | locus YBR171W, strain sec66, stronger effect = lower value 0.99 | locus YBR229C, strain ROT2, stronger effect = lower value 1 | locus YBR231C, strain swc5, stronger effect = lower value 1 | locus YBR279W, strain paf1, stronger effect = lower value 1 | locus YCL011C, strain gbp2, stronger effect = lower value 1 | locus YCL016C, strain dcc1, stronger effect = lower value 0.999 | locus YCL029C, strain bik1, stronger effect = lower value 0.988 | locus YCL069W, strain vba3, stronger effect = lower value 0.996 | locus YCR088W, strain abp1, stronger effect = lower value 0.983 | locus YDL005C, strain med2, stronger effect = lower value 0.975 | locus YDL035C, strain GPR1, stronger effect = lower value 0.99 | locus YDL040C, strain nat1, stronger effect = lower value 0.994 | locus YDL074C, strain BRE1, stronger effect = lower value 0.982 | locus YDL101C, strain DUN1, stronger effect = lower value 1.01 | locus YDL134C, strain PPH21, stronger effect = lower value 1 | locus YDL185W, strain tfp1, stronger effect = lower value 0.997 | locus YDL192W, strain arf1, stronger effect = lower value 0.988 | locus YDR001C, strain nth1, stronger effect = lower value 0.998 | locus YDR069C, strain doa4, stronger effect = lower value 0.996 | locus YDR101C, strain arx1, stronger effect = lower value 0.983 | locus YDR150W, strain NUM1, stronger effect = lower value 1 | locus YDR159W, strain sac3, stronger effect = lower value 0.94 | locus YDR162C, strain NBP2, stronger effect = lower value 0.999 | locus YDR195W, strain ref2 0.973 | locus YDR297W, strain sur2, stronger effect = lower value 0.985 | locus YDR318W, strain mcm21, stronger effect = lower value 0.96 | locus YDR334W, strain swr1, stronger effect = lower value 1.01 | locus YDR335W, strain msn5, stronger effect = lower value 1.01 | locus YDR388W, stronger effect = lower value 0.985 | locus YDR392W, strain spt3, stronger effect = lower value 0.91 | locus YDR502C, strain sam2, stronger effect = lower value 0.977 | locus YEL003W, strain gim4, stronger effect = lower value 1 | locus YEL037C, strain rad23, stronger effect = lower value 1.01 | locus YEL061C, strain CIN8 (second series), stronger effect = lower value 1 | locus YEL061C, strain CIN8, stronger effect = lower value 0.999 | locus YER015W, strain faa2, stronger effect = lower value 1 | locus YER016W, strain bim1, stronger effect = lower value 0.986 | locus YER110C, stronger effect = lower value 0.996 | locus YER111C, strain swi4, stronger effect = lower value 0.998 | locus YER155C, strain BEM2 (second series), stronger effect = lower value 0.99 | locus YER155C, strain BEM2, stronger effect = lower value 0.976 | locus YER167W, strain BCK2, stronger effect = lower value 0.958 | locus YFR010W, strain ubp6, stronger effect = lower value 0.998 | locus YGL078C, strain dbp3, stronger effect = lower value 0.996 | locus YGL086W, strain mad1, stronger effect = lower value 0.978 | locus YGL167C, strain pmr1, stronger effect = lower value 0.977 | locus YGL173C, strain kem1, stronger effect = lower value 1 | locus YGL227W, strain vid30, stronger effect = lower value 0.992 | locus YGL240W, strain doc1, stronger effect = lower value 1.02 | locus YGL248W, strain PDE1, stronger effect = lower value 0.996 | locus YGL253W, strain hxk2, stronger effect = lower value 1.02 | locus YGR078C, strain PAC10, stronger effect = lower value 1.01 | locus YGR135W, strain pre9, stronger effect = lower value 0.997 | locus YGR229C, strain SMI1, stronger effect = lower value 0.993 | locus YGR252W, strain gcn5, stronger effect = lower value 0.922 | locus YHR013C, strain ard1, stronger effect = lower value 0.966 | locus YHR027C, strain rpn1, stronger effect = lower value 1.02 | locus YHR030C, strain SLT2, stronger effect = lower value 0.995 and 1.01 | locus YHR079C, strain IRE1 (second series), stronger effect = lower value 0.981 | locus YHR079C, strain IRE1, stronger effect = lower value 1.01 | locus YHR094C, strain hxt1, stronger effect = lower value 0.989 | locus YHR129C, strain ARP1, stronger effect = lower value 0.993 | locus YHR142W, strain chs7, stronger effect = lower value 1.01 | locus YHR200W, strain rpn10, stronger effect = lower value 0.987 | locus YIL066C, strain RNR3, stronger effect = lower value 1 | locus YIL073C, strain SPO22, stronger effect = lower value 0.998 | locus YIL125W, strain kgd1, stronger effect = lower value 0.996 | locus YIR030C, strain dcg1, stronger effect = lower value 0.986 | locus YJL092W, strain hpr5, stronger effect = lower value 0.994 | locus YJL095W, strain BCK1 (second series), stronger effect = lower value 1 | locus YJL095W, strain BCK1, stronger effect = lower value 0.989 and 0.952 | locus YJL115W, strain asf1, stronger effect = lower value 1 | locus YJL129C, strain trk1, stronger effect = lower value 0.94 | locus YJL134W, strain LCB3, stronger effect = lower value 1 | locus YJL154C, strain vps35, stronger effect = lower value 1 | locus YJL164C, strain tpk1, stronger effect = lower value 0.99 | locus YJL166W, strain qcr8, stronger effect = lower value 1.01 | locus YJL168C, strain set2, stronger effect = lower value 0.99 | locus YJL187C, strain SWE1 (second series), stronger effect = lower value 1 | locus YJL187C, strain SWE1, stronger effect = lower value 0.998 | locus YJR043C, strain POL32, stronger effect = lower value 0.953 | locus YJR066W, strain TOR1, stronger effect = lower value 0.975
